PubChem BioAssay AID596 (National Center for Advancing Translational Sciences (NCATS), 2007)
In all, about 71,000 compounds went through this assay and about 1,400 (2%) were called active. Roughly 3% stayed inconclusive and do not appear here. Calls come from the whole dose curve; as a rule, active = well fitted curve in the direction sought with a large enough effect; inconclusive = small, poorly fitted or top-dose-only effect; inactive = no such curve, though single readings can be large or run the other way. The sample as a whole holds a higher share of actives than the screen did.

Target: Microtubule-associated protein tau (Homo sapiens) (UniProt P10636)
Assay: qHTS Assay for Tau Filament Binding;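 note: actives lower thioflavin S fluorescence by blocking filaments or displacing dye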
Details: recombinant tau filaments, thioflavin S fluorescence, 15 h, filaments grown with octadecylsulfate alongside compound; series mostly up to 57.1 µM; activity change, negative = inhibition: at the top concentration
Source text: NIH Molecular Libraries Screening Centers Network [MLSCN]
NIH Chemical Genomics Center [NCGC]
Assay Provider: Jeffrey A. Kuret, Ohio State University
Tau monomers form filaments in vitro in the presence of anionic detergents or fatty acids. The dye Thioflavine S (ThS) binds to tau filaments and upon binding, increases in fluorescence several fold. Small molecules that displace ThS binding or prevent filament binding are identified by a reduction in ThS fluorescence. This assay used histidine-tagged, recombinant human tau protein containing the products of exons 2, 3, and 10 that was provided by Jeff Kuret, Ohio State University. To form filaments, 1 uM tau was incubated with 30 uM sodium octadecylsulfate (ODS) in reagent buffer (10 uM thioflavine S, 5 mM 1,4-dithioerythreitol (DTT), 100 mM sodium chloride, 10 mM HEPES pH 7.4) for 15 hrs at 37 C.
NCGC Assay Protocol Summary:
Assay Steps. Two uL/well of 2 uM tau in reagent buffer (10 uM thioflavine S, 5 mM DTT, 100 mM sodium chloride, 10 mM HEPES pH 7.4) was dispensed into solid black 1536-well plates. Twenty-three nL compound was transferred to the assay plate after which 2 uL/well of 60 uM ODS in reagent buffer was dispensed for a final assay volume of 4 uL /well. Following 15 hours of incubation at 37 C, fluorescence was detected by an Envision (Perkin Elmer) using 450/8 nm excitation and 510/23 nm emission.
Keywords: NIH Roadmap, MLSCN, MLI, MLSMR, qHTS, NCGC, Alzheimer's disease, Neurofibrillary lesions, tau, tubulin assembly, microtubule stability, cytoskeletal integrity, fibrillization, thioflavin dyes, Amyloidgenic
% is set by controls: 0 for no effect and ±100 for the full control effect; potency is the fitted concentration of half-maximal effect.

Sequence of Microtubule-associated protein tau (Homo sapiens) (P10636 whole entry, looked up): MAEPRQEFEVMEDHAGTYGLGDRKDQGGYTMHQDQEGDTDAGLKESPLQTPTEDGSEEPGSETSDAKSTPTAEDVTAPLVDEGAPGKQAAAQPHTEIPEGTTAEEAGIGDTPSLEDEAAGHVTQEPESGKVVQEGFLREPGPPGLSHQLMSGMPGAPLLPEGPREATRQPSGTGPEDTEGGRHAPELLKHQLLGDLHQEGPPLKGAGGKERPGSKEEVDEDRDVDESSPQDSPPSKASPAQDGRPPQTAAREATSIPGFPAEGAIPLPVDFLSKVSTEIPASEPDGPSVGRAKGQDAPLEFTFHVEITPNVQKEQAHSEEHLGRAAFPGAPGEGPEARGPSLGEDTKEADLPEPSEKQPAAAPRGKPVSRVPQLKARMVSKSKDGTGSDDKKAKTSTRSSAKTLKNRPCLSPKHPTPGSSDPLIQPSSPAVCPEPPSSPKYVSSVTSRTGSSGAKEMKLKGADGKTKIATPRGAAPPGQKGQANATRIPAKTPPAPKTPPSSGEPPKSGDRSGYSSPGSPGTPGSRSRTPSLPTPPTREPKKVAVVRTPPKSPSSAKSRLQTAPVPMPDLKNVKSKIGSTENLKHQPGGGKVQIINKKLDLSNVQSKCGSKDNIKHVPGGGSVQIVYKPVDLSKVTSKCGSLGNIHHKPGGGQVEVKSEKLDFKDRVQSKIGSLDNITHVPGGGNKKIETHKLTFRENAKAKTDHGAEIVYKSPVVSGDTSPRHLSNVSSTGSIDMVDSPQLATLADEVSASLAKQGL

SMILES | activity change, negative = inhibition | Potency
CCCn1c(SCC(N)=O)nnc1C(C)C | 2.8% (inactive) | 
O=C(OC1CCOC1=O)c1ccc(-c2nc3ccccc3s2)s1 (centres undefined) | -28.6% (inactive) | 
O=C(C(Cc1ccccc1)n1cccc1)N1CCN(C2CCCCC2)CC1 (centres undefined) | -11.5% (inactive) | 
C/C(=C\c1ccco1)C1Nc2cccc3cccc(c23)N1 |  | 15.8 µM (active)
O=c1nc(N2CCOCC2)nc2n1CCO2 | -11.4% (inactive) | 
O=C1NC(=O)[C@@](Cc2ccccc2)(c2cccnc2)N1 | -0.4% [at 11.4 µM] (inactive) | 
COc1ccc(N)c(C)c1 | -6.8% (inactive) | 
O=C(CSc1nnc(Cc2ccccc2)n1-c1ccccc1)N1CCOCC1 | -4% (inactive) | 
CCn1c(=N)c(C(=O)NCCCOC)cc2c(=O)n3cccc(C)c3nc21 |  | inactive
Cc1ccc(Nc2cc(=O)n(C3CCCCC3)c(=O)[nH]2)cc1C | 120% (inactive) | 
c1ccc(-c2oc3ncnc(N4CCOCC4)c3c2-c2ccccc2)cc1 | 1.3% (inactive) | 
CC(C)CNS(=O)(=O)c1ccc(OCC(=O)Nc2ccc3c(c2)OCO3)c(Cl)c1 | 101% (inactive) | 
CCCCn1c(SCC(=O)NCC2CCCO2)nc2ccc(N3CCOCC3)cc2c1=O (centres undefined) |  | 15.8 µM (active)
CCCC(Cl)CCCC(Cl)CCC(Cl)CCC(Cl)CCC(Cl)CCCC(Cl)CCC (centres undefined) | -0.1% (inactive) | 
O=C(Cn1cnc2c(nnn2Cc2ccc(F)cc2)c1=O)NCc1ccc2c(c1)OCO2 | 7.3% (inactive) | 
COCCNc1cc(-c2c(C)noc2C)ncn1 | -2.4% (inactive) | 
O=C(c1csnn1)N1CCC2(CC1)CN(c1ncccn1)C2 | -5.6% (inactive) | 
CCCC(=O)Nc1ccc2c(c1)nc1n2CCSC1 | -16.2% (inactive) | 
FC(F)(F)c1cc(-c2ccco2)nc(N2CCOCC2)n1 | 4% (inactive) | 
CCOC(=O)C(C)Oc1cccc2c(=O)n(CC(=O)N3CCc4ccccc43)ccc12 (centres undefined) | 40.3% (inactive) | 
COc1cc(Br)cc(/C=N/c2ncn[nH]2)c1O |  | 1.58 µM (active)
Cc1ccc(-n2c(N)c(C(=O)N3CCOCC3)sc2=S)c(C)c1 | -6.7% (inactive) | 
O=c1cc(-c2ccc(O)c(O)c2)oc2cccc(O)c12 |  | 39.8 µM (active)

SMILES | activity change, negative = inhibition | Potency
O=C1c2ccccc2C(O)N1Cc1ccccc1 (centres undefined) | 2.9% (inactive) | 
COC(=O)C1(Cc2ccccc2)C=C2C(=C(C)C(=O)C2C)CN1 (centres undefined) | 21.1% (inactive) | 
CC1CCCC(NC(=O)CSc2nccn2C)C1C (centres undefined) | 9% (inactive) | 
C[N+](C)(C)CCCCCNCC12CC3CC(CC(C3)C1)C2 |  | 31.6 µM (active)
COC(=O)c1ccc(CN(c2ccccc2OC)S(=O)(=O)c2cccs2)o1 | 5.3% (inactive) | 
CCc1nnc(NC(=O)CSc2nnc(Cc3ccccc3)n2-c2ccc(OC)cc2)s1 | -7.8% (inactive) | 
CCC[C@@H]1C[C@@]1(CCC)[C@@H](NC(=O)c1ccccc1)c1ccc(C(=O)OC)cc1 | 9.7% (inactive) | 
O=C(c1cnccn1)N1CCC2(CCN(Cc3cc(C(F)(F)F)cc(C(F)(F)F)c3)CC2)CC1 | -9.4% (inactive) | 
COc1ccc(F)cc1S(=O)(=O)Nc1ccc2c(c1)OCO2 | -5.1% (inactive) | 
COc1ccccc1CNc1ncncc1-c1cccc(NS(C)(=O)=O)c1 | -1.8% (inactive) | 
Cc1ccc(C2CC(c3cccc(Br)c3)n3nc(N)nc3N2)cc1 (centres undefined) | -30% (inactive) | 
N=C(CC(=O)Nc1ccccn1)c1ccccc1 | -2.3% [at 11.4 µM] (inactive) | 
CC(=O)N1CCN(c2ccc(NCc3ccc(C(C)C)cc3)cc2)CC1 |  | 25.1 µM (active)
CC(C)CO | -6.5% (inactive) | 
CCCC(=O)Nc1cc(OCC)c(NC(=O)NC2CCCCC2)cc1OCC | 0.7% (inactive) | 
O=[n+]1c2c(n([O-])c3cc(Br)ccc31)CCC2 |  | 25.1 µM (active)
COc1ccc(CCNC(=O)CCCCn2c(=O)[nH]c3ccccc3c2=O)cc1OC | -0.2% (inactive) | 
COc1ccc(N=Cc2c(O)[nH]c3ccccc23)cc1OC |  | 12.6 µM (active)
CC(=O)OCCC(C)C | -0.1% (inactive) | 
O=C(NCCN1CCOCC1)[C@H](Cc1ccccc1)N1C(=O)c2ccccc2C1=O | -0.8% (inactive) | 
c1ccc(-c2cc(-c3nnc4sc(-c5ccccn5)nn34)[nH]n2)cc1 |  | 1 µM (active)
CCNc1ncc2ncc(=O)n(Cc3cccc(OC)c3)c2n1 | 2% (inactive) | 
O=c1c2ccccc2oc2nc(C3CCCCC3)n(Cc3ccco3)c(=O)c12 | -13.1% (inactive) | 

SMILES | activity change, negative = inhibition | Potency
COc1cc([C@H]2c3cc4c(cc3[C@@H](O[C@@H]3O[C@H]5CO[C@@H](C)O[C@]5(O)C[C@H]3O)[C@@H]3COC(=O)[C@H]23)OCO4)cc(OC)c1O | 0.5% (inactive) | 
N/C(=N\c1nc2ccccc2o1)NC(=O)C(Cc1ccccc1)N1C(=O)c2ccccc2C1=O (centres undefined) |  | 12.6 µM (active)
O=C1CCCc2c1[nH]c1ccc(Br)cc21 | 33.9% (inactive) | 
CCOc1ccc(NC(=O)CCS(=O)(=O)c2cccc3nsnc23)cc1 | -9.9% (inactive) | 
CN1CCN(c2ncc3nc(-c4ccc(Cl)cc4)c(=O)n(-c4ccccc4)c3n2)CC1 | 220% (inactive) | 
COc1ccc(C(=O)Nc2ccc3c(c2)OCO3)cc1OC | -6% (inactive) | 
Cc1c(C)c2c(c(C)c1O)CC[C@@](C)(CN1CCN(c3cc(N4CCCC4)nc(N4CCCC4)n3)CC1)O2 |  | 12.6 µM (active)
CCC(C)(C)n1nnnc1C(c1ccccc1OC)N1CCSCC1 (centres undefined) | -8.9% (inactive) | 
C[C@]12C=CC(=O)C=C1CC[C@@H]1[C@@H]2C(=O)C[C@@]2(C)[C@H]1CC[C@]2(O)C(=O)CO | -6.3% (inactive) | 
CCCC(=O)Nc1c(O)c2ccccc2[nH]c1=O | 0.1% (inactive) | 
C/C(CC(O)(/C=N/O)c1ccccc1)=N\O (centres undefined) | -19.4% (inactive) | 
C[C@H](CCC(=O)O)[C@H]1CC[C@@H]2[C@H]3CC[C@H]4C[C@H](O)CC[C@@]4(C)[C@@H]3CC[C@@]21C | 11.3% [at 11.4 µM] (inactive) | 
O=C(O)CC(C(=O)O)C(CC(=O)O)C(=O)O (centres undefined) | -2.3% (inactive) | 
CCCCNC(=O)c1ccccc1NC(=O)c1ccccc1N(C)S(C)(=O)=O | -10.5% (inactive) | 
CCNc1ncc2ncc(=O)n(CCc3ccccc3)c2n1 | 13.6% (inactive) | 
O=C1c2ccccc2C(=O)N1CCCSc1ccccc1 | -2.3% [at 11.4 µM] (inactive) | 
O=C(Cl)c1ccccc1[N+](=O)[O-] | 8% (inactive) | 
COc1ccc(OC)c(Nc2nc(-c3ccc(O)c(O)c3)cs2)c1 |  | 20 µM (active)
CCCC[C@@H]1C[C@H]1C(NC(=O)c1ccco1)c1ccc(C(=O)OC)cc1 (some centres undefined) | 8.7% (inactive) | 
C[C@]1(C(=O)NCCc2c[nH]c3ccccc23)C=C[C@@H](Cc2ccccc2)N1C(=O)c1ccccc1 | 78.2% (inactive) | 
COC(=O)[C@@]1(Cc2ccc(OC)cc2)[C@H]2c3cc(C(=O)N4CCCC4)n(Cc4ccc(C(F)(F)F)nc4)c3C[C@H]2CN1C(=O)c1ccccc1 | 4.2% (inactive) | 
Cc1ccc2oc(=O)ccc2c1 | 4.9% (inactive) | 
CC1=Nn2c(nnc2-c2ccccc2)SC1 | 1.3% (inactive) | 
